For 40 compounds, Potency results are on record in PubChem BioAssay (Tox21).

Where “and” joins values, the source holds several entries; their conditions need not be identical. Identical values can stand only once. Records with an inconclusive call do not appear. Where a call stands in place of a potency, no number is given. Calls of active or inactive are those of the source. The call rests on the fitted dose curve; in most records, active means well fitted cell-killing curve with a large enough effect in the repeat runs; inconclusive means weak or mixed curves; inactive means no such curve, though single readings can be large or run the other way.
Potency means the concentration at half of the fitted maximal effect.

This experiment is described as follows: qHTS assay to identify small molecule antagonists of the peroxisome proliferator-activated receptor delta (PPARd) signaling pathway - cell viability counter screen (AID 743213). Further: nearly all actives have a fitted effect of over 50% in size. The settings on record: PPARd-bla HEK293H viability, CellTiter-Glo luminescence, 17 h; series mostly up to 62 µM. The text has this:
U.S. Tox21 Program National Center for Advancing Translational Sciences [NCATS] NIH Chemical Genomics Center [NCGC] U.S. Environmental Protection Agency [EPA] National Institutes of Environmental Health Sciences [NIEHS] National Toxicology Program [NTP] U.S. Food and Drug Administration [FDA] Tox21 Assay Overview: The peroxisome proliferator-activated receptors (PPARs) are lipid-activated transcription factors of the nuclear receptor superfamily with three distinct subtypes namely PPAR alpha, PPAR delta (PPARd) and PPAR gamma. All these subtypes heterodimerizes with Retinoid X receptor (RXR) and have different physiological functions. […] To identify the compounds that inhibit PPAR-delta signaling, GeneBLAzer PPAR delta UAS-bla HEK293H cell line (Invitrogen, Carlsbad, CA, USA) containing a beta-lactamase reporter gene under the control of an Upstream Activator Sequence (UAS) was used to screen the Tox21 compound library. The cytotoxicity of the Tox21 compound library against the PPARd-bla cell line was tested in parallel by measuring the cell viability using CellTiter-Glo assay (Promega, Madison, WI) in the same wells.
Tox21 Assay Protocol Summary: PPARd-bla cells were dispensed at 3000 cells/5uL/well in 1536-well black wall/clear bottom plates using a Multidrop Combi (Thermo Fisher Scientific, Waltham, MA) dispenser. After the assay plates were incubated at 37 C and 5% CO2 for 5 h, 23 nL of compounds dissolved in DMSO, positive controls or DMSO only was transferred to the assay plate by a Pintool station (Kalypsys, San Diego, CA), followed by addition of 1ul L165041 (300 nM, final concentration in the wells). The assay plates were incubated at 37 C for 17 h, and then 1 uL of LiveBLAzerTM B/G FRET substrate was added using a Bioraptr Flying Reagent Dispenser (FRD) workstation (Beckman Coulter, Indianapolis, IN, USA). The assay plates were incubated at room temperature for 2 h and fluorescence intensity was measured by an Envision plate reader (PerkinElmer, Shelton, CT). For cell viability readout that measures cytotoxicity, 3 ul/well of CellTiter-Glo reagent was added into the assay plates using a Bioraptr FRD. After 30 min incubation at room temperature, the luminescence intensity in the plates was measured using a ViewLux plate reader (PerkinElmer).
On the technique in general: qHTS replaces the single test concentration by a dilution series.
Take `O=c1oc2cc(O)ccc2c2oc3cc(O)ccc3c12`: the Potency result is “inactive”. Turning to `c1ccsc1`, the Potency result was “inactive”. Turning to `CCCCOC(=O)CO`, the Potency entry is “inactive”. As for `CN(C)C(=O)COC(=O)Cc1ccc(OC(=O)c2ccc(N=C(N)N)cc2)cc1`, the entry is “inactive”; as for `CC(=O)c1ccc(C(C)=O)cc1`, “inactive”; as for `Oc1cc(Cl)cc(Cl)c1Cl`, “inactive”. The entry for `CC(C)(c1cc(Br)c(OCC(Br)CBr)c(Br)c1)c1cc(Br)c(OCC(Br)CBr)c(Br)c1` (stereo not given) is “inactive”. Take `Cc1cc(C)c(/C=C2\C(=O)Nc3ccccc32)[nH]1`: the Potency result is “inactive”.

Take `CC1(C)CC(O)CC(C)(C)N1`: the Potency result is “inactive”. Regarding `Nc1cc(Cl)c(O)c(Cl)c1`, the Potency result is “inactive”.

On to `OC1CCC(C2CCCCC2)CC1` (stereo not given), for which the Potency result was “inactive”. Regarding `COc1ccc2cc1Oc1ccc(cc1)C[C@H]1c3c(cc4c(c3Oc3cc5c(cc3OC)CCN(C)[C@@H]5C2)OCO4)CCN1C`, the Potency is 13.3 µM (active). In the case of `CC1=CCC(=C(C)C)CC1`, the Potency result is “inactive”.

Take `OC1CCCc2ccccc21` (stereo not given): the Potency result is “inactive”. As to `CCc1cccc(CC)c1NC(=O)CN(CC(=O)O)CC(=O)O`, the Potency entry is “inactive”.

On to `CCOC(=O)NNc1ccc(N(CC)CC(C)O)nn1` (stereo not given), for which the Potency entry was “inactive”. With `CC(C)CCCCCOC(=O)CCS`, the Potency entry was “inactive”. As for `COc1ccc(-c2coc3cc(O)ccc3c2=O)cc1`, the entry is “inactive”; as for `Cc1cc(-n2nc3ccc(Cl)cc3n2)c(O)c(C(C)(C)C)c1`, “inactive”; as for `CCO[C@@H]1O[C@H](C(COCc2ccccc2)OCc2ccccc2)[C@H](OCc2ccccc2)[C@H]1O` (stereo not given in full), “inactive”. As for `C[C@@H](O)[C@H](N)C(=O)O`, the entry is “inactive”; as for `CC1=Nc2ccccc2C1(C)C`, “inactive”; as for `CC(C)Cn1cnc2c(N)nc3ccccc3c21`, “inactive”. `COc1cc(/C=C/c2ccccc2)oc(=O)c1`: the Potency entry was “inactive”.

`C=CCCC(=O)/C=C/C1C(C)=CCCC1(C)C` (stereo not given): the Potency result is “inactive”.

For the compound `OCCN1CCN(CCCN2c3ccccc3Sc3ccc(C(F)(F)F)cc32)CC1`, the Potency is 11.9 µM (active). As for `CCCCCCCCCCOC(=O)c1ccccc1C(=O)OCCCCCCCC`, the entry is “inactive”; as for `O=[N+]([O-])c1ccc(F)c(Cl)c1`, “inactive”. As for `COCCOc1cc2cc(C(=O)NC3CCN(C(C)C)CC3)n(CC(=O)Nc3ccc(Cl)cn3)c2cn1`, the Potency entry is “inactive”. Regarding `CC[N+](CC)(CC)CCOc1ccc(/C=C/c2ccccc2)cc1`, the Potency entry is “inactive”. As for `O=C1OC2(c3ccc(O)cc3Oc3cc(O)ccc32)c2ccc(N=C=S)cc21`, the entry is “inactive”; as for `C=CC(=O)Nc1cc2c(Nc3ccc(F)c(Cl)c3)ncnc2cc1OCCCN1CCOCC1`, “inactive”; as for `O=C1C(c2[nH]c3ccc(S(=O)(=O)O)cc3c2O)=Nc2ccc(S(=O)(=O)O)cc21`, “inactive”.

`CCCC(=O)OC(C)(C)Cc1ccccc1`: the Potency result was “inactive”. As for `CCCCCCCC`, the entry is “inactive”; as for `[Cl][Pt-2]([Cl])([Cl])[Cl]`, “inactive”; as for `Cc1c(C)c2c(c(C)c1OC(=O)c1cccnc1)CC[C@@](C)(CCC[C@H](C)CCC[C@H](C)CCCC(C)C)O2`, “inactive”.

Consider `Clc1ccnc(Cl)n1`, for which the Potency entry was “inactive”. Regarding `C#Cc1ccc(-c2ccccc2F)cc1`, the Potency result was “inactive”. As for `CCCCCCCCCCCCCC[N+](C)(C)C`, the figure is 21.1 µM (active) and 6.16 µM (active).
